Results published in PubChem BioAssay (NCI).
Compounds without any hit were thinned out: in the full panel of roughly 83,000, 20% have a hit.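 Single-dose data. Exposure time 48 hours. Values below 10 considered active.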 Values without a mark were called inactive. The source made the active and inactive calls.

Assays:
Test in all cases: NCI-60 one-dose screen, 48 h (100 = growth as untreated, 0 = no growth, -100 = all killed)
Conditions in all cases: 10 µM unless noted
[1] = system: SR leukemia
[2] = system: OVCAR-8 ovarian
[3] = system: OVCAR-5 ovarian
[4] = system: OVCAR-4 ovarian
[5] = system: SK-OV-3 ovarian
[6] = system: IGROV1 ovarian
[7] = system: OVCAR-3 ovarian
[8] = system: HS 578T breast
[9] = system: NCI/ADR-RES ovarian
[10] = system: RPMI-8226 leukemia

| Compound | growth [1] | growth [2] | growth [3] | growth [4] | growth [5] | growth [6] | growth [7] | growth [8] | growth [9] | growth [10] |
| --- | --- | --- | --- | --- | --- | --- | --- | --- | --- | --- |
| CCC(=O)Nc1cc2c(cc1Cl)-c1ccccc1C2 | 101% | 98% | 85.5% | 101% | 107% | 86.4% | 106% | 111% | 90.1% |  |
| CCN(CC)CCCCCCCNc1c2ccc(Cl)cc2nc2ccc(OC)cc12 | -16.5% (active) | -41.8% (active) | -8.18% (active) | -43% (active) | -30.7% (active) | -64.3% (active) | -39.6% (active) | -42.7% (active) | 12.7% |  |
| COc1ccc2cc(-c3nc4ccccc4[nH]3)c(=O)oc2c1 | 36.5% |  | 101% | 99.3% | 104% |  | 106% | 125% | 93% | 115% |
| O=C(COc1ccc(/C=C2\Cc3ccccc3C2=O)cc1)c1ccc(Cl)cc1 | 117% |  | 102% | 112% | 112% |  | 128% | 105% | 92.6% | 90.3% |
| O=C1OC2(c3ccccc31)c1ccccc1-c1ccccc12 | 41.4% | 101% | 88.4% | 82.9% | 91.7% | 90.6% | 93.6% | 83.4% | 90.8% |  |
| CC(C)=CCNc1ncnc2c1ncn2C1OC(COP(=O)(O)O)C(O)C1O (configuration not stated) | -15.2% (active) |  | 74.5% | 85.4% | 12.9% | 54.6% |  | 63.8% |  | 109% |
| Cc1cccc2nnc(-c3ccccc3)n12 | 93% | 109% | 107% | 104% | 121% | 115% | 129% | 146% | 107% |  |
| Nc1ncnc2c1CN(Cc1ccccc1)CC2 | 94.6% | 106% | 114% | 102% | 103% | 118% | 129% | 119% | 104% |  |
| COc1ccc(C(=O)/C=C/c2cccc(Nc3ccnc4cc(Cl)ccc34)c2)cc1 | 0.362% (active) |  | 39.3% | -46% (active) | 64% | 30.2% | 23.9% |  | 21.3% | 35.3% |
| O=c1[nH]c(SCc2ccccc2)nc2nc(Nc3ccc(NC(=S)Nc4ccccc4)cc3)nc(-c3ccc(O)cc3O)c12 | 54.8% |  | 87.5% | 100% | 91.4% |  | 81.1% | 107% | 99.3% | 96.5% |
| Nc1ccc2c(c1)Cc1cc(Cl)c(Cl)cc1-2 | 70.4% | 86.4% | 82.6% | 78.6% | 69.1% | 89.1% | 7.25% (active) | 67.9% | 62.9% |  |
| O=[N+]([O-])c1ccc(N=Nc2c(Cl)cc(O)cc2Cl)cc1 | 3.27% (active) | 6.5% (active) | 25.3% | 12.1% | 13.3% | 6.67% (active) | -25.3% (active) | -20% (active) | -19.7% (active) |  |
| COC(=O)C1(NC(=O)CNC(=O)OCc2ccccc2)CCCC1 | 100% | 106% | 103% | 98.3% | 111% | 115% | 149% | 131% | 111% |  |
| O=C(Nc1nc2c(C(F)(F)F)cccc2s1)c1cc(Cl)ccc1O | 7.18% (active) |  | 29.3% | 21.8% | -8.89% (active) | 24.2% | 10.1% |  | 1.26% (active) | -22.7% (active) |
| CCOC(=O)CNC(=O)C1(NC(=O)CNC(=O)OCc2ccccc2)CCCC1 | 103% | 107% | 95.1% | 106% | 104% | 117% | 142% | 125% | 105% |  |
| Nc1ccc2c(c1)C(=O)c1cc(Cl)c(Cl)cc1-2 | 82% | 92.3% | 95.9% | 89.9% | 97.9% | 94.6% | 110% | 105% | 97.3% |  |

| Compound | growth [1] | growth [2] | growth [3] | growth [4] | growth [5] | growth [6] | growth [7] | growth [8] | growth [9] | growth [10] |
| --- | --- | --- | --- | --- | --- | --- | --- | --- | --- | --- |
| O=C(Nc1ccccc1S)c1ccccc1 | 82.6% | 105% | 123% | 98.4% | 115% | 107% | 112% | 103% | 98.1% |  |
| COc1ccc(C2CC(c3ccc4c(c3)OCO4)=NN2C=O)cc1 (configuration not stated) | 100% | 106% | 110% | 92.8% | 108% | 127% | 128% | 115% | 103% |  |
| O=C1c2cccc(NCCN=Cc3ccccc3O)c2C(=O)c2c(NCCN=Cc3ccccc3O)cccc21 | -20.9% (active) |  | 15.9% | 2.43% (active) | 29% |  | 11.1% | 4.31% (active) | 93.9% | -9.08% (active) |
| CN1CCN(CCCOc2ccc3ncnc(Nc4ccc(OCc5cccc(F)c5)c(Cl)c4)c3c2)CC1 | -6.49% (active) |  | -59.4% (active) | -19.9% (active) | 12.4% | -34.9% (active) | -6.29% (active) | -19.3% (active) | 18.3% | -24.6% (active) |
| CCOC(=O)c1sc(NC(=O)COc2cccc(/C=C3\Cc4ccc(Cl)cc4C3=O)c2)nc1C | 114% |  | 101% | 118% | 114% |  | 120% | 110% | 97% | 57.5% |
| Cc1ccc(OCC(=O)Nc2ccc(Oc3ccccc3)cc2)c([N+](=O)[O-])n1 | 82.6% |  | 84.4% | 77.4% | 71.9% |  | 88.7% | 113% | 43.7% | 50.7% |
| CC(=O)Nc1c(Cl)cc2c(c1Cl)Cc1cc([N+](=O)[O-])ccc1-2 | 70% | 77.7% | 117% | 81.2% | 84.4% | 117% | 72% | 34.6% | 94.8% |  |
| O=C1N=C(N2CCOCC2)S/C1=C\c1cn(-c2ccccc2)nc1-c1ccccc1 | 71.5% | 69.9% | 109% | 25.1% | 83.3% | 79.9% | 58% | 57.4% | 60.2% |  |
| COC(=O)CC1=C(c2ccc([N+](=O)[O-])cc2)CCC1=O | 104% | 104% | 105% | 110% | 99.1% | 127% | 121% | 114% | 109% |  |
| Cc1cc2ccccn2c1C(=O)c1ccc(C(=O)c2ccccc2)cc1 | -3.06% (active) |  | 87.8% | 81.4% | 111% |  | 96% | 86% | 72% | 82.1% |
| CCOC(=O)Nc1cc(-c2ccc(C)c(NS(C)(=O)=O)c2)nn2c(C)nnc12 | 24.9% |  | 32.2% | 22.8% | 4.31% (active) | -45.6% (active) | -10.4% (active) | 9.38% (active) | 53.3% | -20.4% (active) |
| Cc1cc(-c2ccccc2)cc(C)n1 | 99.4% | 106% | 108% | 99.7% | 109% | 102% | 127% | 111% | 110% |  |
| CNc1nc(NC2CCCC2)nc(Sc2ccc(OC)cc2)n1 | -0.593% [100 µM] (active) |  | 59.5% [100 µM] | 36.9% [100 µM] | 74.9% [100 µM] | 45.9% [100 µM] | -25.5% [100 µM] (active) |  | 11.9% [100 µM] | -11.2% [100 µM] (active) |
| CCOC(CNCc1cc(C)c2[nH]c3ccccc3c2c1C)OCC | 77.4% | 89.5% | 99.3% | 58.7% | 93.1% | 83.9% | 83.9% | 84.6% | 77.2% |  |
| CC(=O)Nc1c(Cl)cc2c(c1Cl)Cc1ccccc1-2 | 101% | 102% | 85.4% | 100% | 113% | 93% | 105% | 114% | 103% |  |
